Holding throughout (test): DAPPL (digital affinity profiling via proximity ligation, sequencing); 10 mM Tris-HCl pH 7.5, 50 mM NaCl, 1 mM DTT, 4% glycerol, room temperature, 30 min; GST-TFs on glutathione beads, 16-mer random dsDNA library, 0.1% formaldehyde crosslink after washing; high values mean tight binding
Settings in all cases: protein: recombinant; tags: N-terminal GST; dsDNA, one strand shown

One experiment addresses T1, FLI1 (Homo sapiens, UniProt Q01543 1-452).
T1 sequence: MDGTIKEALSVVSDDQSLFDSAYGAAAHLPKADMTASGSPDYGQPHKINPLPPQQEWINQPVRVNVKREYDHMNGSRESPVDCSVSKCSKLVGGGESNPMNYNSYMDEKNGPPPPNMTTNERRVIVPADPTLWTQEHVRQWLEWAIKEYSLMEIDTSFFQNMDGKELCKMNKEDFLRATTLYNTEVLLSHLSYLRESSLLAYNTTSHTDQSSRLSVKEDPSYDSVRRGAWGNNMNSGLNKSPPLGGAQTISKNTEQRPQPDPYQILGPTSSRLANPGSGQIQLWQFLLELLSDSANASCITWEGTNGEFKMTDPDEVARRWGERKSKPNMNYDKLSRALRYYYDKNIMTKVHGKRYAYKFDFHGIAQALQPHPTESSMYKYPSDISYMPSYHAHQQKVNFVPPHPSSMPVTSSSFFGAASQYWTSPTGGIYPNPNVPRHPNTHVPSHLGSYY
The method, boiled down:
(§1)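 Human transcription factors fused to GST were expressed in yeast, captured on glutathione beads, given DNA barcodes and pooled with a GST-only negative control. Pools were incubated with 200 nmole of a 16-mer random double-stranded DNA library in Tris/NaCl/DTT/glycerol buffer at room temperature for 30 min. They were then washed, crosslinked with 0.1% formaldehyde, proximity-ligated (BsaI/T4 ligase, 1 h, 37 °C), PCR-amplified and sequenced on an Illumina NextSeq500. Binding signal is each 6-mer's read frequency for a factor divided by its frequency for the GST control.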

For a further experiment, the target named is T2, ELK1 (Homo sapiens, UniProt P19419 1-428).
T2 sequence: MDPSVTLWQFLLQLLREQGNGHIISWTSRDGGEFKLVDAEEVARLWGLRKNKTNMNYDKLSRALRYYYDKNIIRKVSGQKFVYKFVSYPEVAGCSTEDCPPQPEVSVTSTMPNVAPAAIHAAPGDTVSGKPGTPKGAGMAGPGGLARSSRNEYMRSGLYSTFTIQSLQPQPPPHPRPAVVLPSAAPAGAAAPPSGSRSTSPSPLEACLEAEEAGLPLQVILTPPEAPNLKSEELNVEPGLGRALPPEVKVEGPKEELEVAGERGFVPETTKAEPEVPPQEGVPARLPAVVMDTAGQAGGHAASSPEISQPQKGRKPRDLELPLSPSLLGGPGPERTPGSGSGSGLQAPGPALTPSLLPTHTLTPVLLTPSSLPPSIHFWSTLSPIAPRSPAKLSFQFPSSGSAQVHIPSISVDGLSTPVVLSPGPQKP
The method, boiled down: as §1

The target in the next experiment is T3, GABPA (Homo sapiens, UniProt Q06546 1-454).
T3 sequence: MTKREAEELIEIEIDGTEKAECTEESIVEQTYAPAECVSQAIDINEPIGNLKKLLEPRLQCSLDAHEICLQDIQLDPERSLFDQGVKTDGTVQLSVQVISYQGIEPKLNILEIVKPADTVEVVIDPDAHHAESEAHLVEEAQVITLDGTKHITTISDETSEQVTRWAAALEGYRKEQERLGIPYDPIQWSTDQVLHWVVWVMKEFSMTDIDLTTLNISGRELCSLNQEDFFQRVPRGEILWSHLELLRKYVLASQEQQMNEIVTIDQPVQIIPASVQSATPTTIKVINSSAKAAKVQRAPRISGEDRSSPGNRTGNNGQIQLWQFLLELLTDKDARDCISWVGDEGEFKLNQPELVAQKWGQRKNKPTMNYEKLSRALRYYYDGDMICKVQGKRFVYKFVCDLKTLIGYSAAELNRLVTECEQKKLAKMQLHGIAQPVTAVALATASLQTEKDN
Summed up:
as §1

In another experiment the target is T4, ERG (Homo sapiens, UniProt P11308 1-479).
T4 sequence: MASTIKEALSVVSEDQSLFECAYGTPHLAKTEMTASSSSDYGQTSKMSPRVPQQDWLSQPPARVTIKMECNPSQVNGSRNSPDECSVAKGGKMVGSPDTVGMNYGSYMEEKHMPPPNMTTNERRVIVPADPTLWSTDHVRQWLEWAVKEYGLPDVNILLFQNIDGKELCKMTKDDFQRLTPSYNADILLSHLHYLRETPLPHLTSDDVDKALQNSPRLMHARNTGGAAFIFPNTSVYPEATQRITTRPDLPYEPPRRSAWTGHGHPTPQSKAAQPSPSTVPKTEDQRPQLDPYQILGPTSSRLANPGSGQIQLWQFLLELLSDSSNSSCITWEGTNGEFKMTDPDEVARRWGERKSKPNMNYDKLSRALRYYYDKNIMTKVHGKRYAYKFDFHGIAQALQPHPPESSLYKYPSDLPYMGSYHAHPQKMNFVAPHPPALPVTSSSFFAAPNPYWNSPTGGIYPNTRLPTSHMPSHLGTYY
Summed up: as §1

Another experiment deals with ELF1 (Homo sapiens, UniProt P32519 1-619). The method, boiled down: as §1
ELF1, sequence (P32519 whole entry): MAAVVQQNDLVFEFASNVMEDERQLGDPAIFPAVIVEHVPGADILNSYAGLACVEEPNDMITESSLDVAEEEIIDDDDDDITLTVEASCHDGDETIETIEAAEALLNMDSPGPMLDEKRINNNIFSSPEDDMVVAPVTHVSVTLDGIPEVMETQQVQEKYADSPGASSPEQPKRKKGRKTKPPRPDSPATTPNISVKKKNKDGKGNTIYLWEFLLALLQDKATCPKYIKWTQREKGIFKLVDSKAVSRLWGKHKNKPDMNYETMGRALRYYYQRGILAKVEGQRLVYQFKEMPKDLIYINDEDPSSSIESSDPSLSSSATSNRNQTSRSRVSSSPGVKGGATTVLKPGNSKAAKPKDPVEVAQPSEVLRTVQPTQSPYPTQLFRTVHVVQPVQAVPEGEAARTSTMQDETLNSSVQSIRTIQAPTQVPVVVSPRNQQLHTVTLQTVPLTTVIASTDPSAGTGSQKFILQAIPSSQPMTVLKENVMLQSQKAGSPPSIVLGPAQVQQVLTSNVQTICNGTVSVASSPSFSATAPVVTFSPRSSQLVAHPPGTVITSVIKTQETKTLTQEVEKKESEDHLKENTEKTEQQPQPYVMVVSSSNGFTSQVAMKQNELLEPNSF
Another experiment has as its target T5, EHF (Homo sapiens, UniProt Q9NZC4 1-300).
T5 sequence: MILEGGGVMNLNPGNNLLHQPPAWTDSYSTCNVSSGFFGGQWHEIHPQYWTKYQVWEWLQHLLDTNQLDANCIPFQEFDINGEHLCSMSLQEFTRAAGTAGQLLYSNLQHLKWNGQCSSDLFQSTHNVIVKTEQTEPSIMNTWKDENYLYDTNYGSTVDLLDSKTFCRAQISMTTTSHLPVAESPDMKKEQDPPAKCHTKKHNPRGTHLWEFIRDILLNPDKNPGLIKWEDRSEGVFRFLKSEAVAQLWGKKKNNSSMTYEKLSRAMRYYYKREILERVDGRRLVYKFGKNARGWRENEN
The method, boiled down:
as §1

In the next experiment the target is SPI1 (Homo sapiens, UniProt P17947 1-270). The method, boiled down: as §1
The target in a further experiment is SPIB (Homo sapiens, UniProt Q01892 1-262). The method, boiled down:
as §1

The next experiment addresses T6, ELK3 (Homo sapiens, UniProt P41970 1-407).
T6 sequence: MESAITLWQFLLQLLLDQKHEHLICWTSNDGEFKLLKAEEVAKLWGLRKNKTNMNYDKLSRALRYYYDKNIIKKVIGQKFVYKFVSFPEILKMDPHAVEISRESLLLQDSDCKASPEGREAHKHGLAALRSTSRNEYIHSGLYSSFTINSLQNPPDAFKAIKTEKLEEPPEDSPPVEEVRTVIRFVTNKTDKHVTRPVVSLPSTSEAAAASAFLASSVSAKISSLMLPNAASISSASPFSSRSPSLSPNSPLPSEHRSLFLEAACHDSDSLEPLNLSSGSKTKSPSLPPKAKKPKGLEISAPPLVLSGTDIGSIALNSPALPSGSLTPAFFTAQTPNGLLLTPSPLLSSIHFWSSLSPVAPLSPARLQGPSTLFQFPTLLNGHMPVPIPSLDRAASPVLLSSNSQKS
The method, boiled down:
as §1

This is an account of results in PMC7862700, “An all-to-all approach to the identification of sequence-specific readers for epigenetic DNA modifications on cytosine”.

SPIB, sequence (Q01892 whole entry): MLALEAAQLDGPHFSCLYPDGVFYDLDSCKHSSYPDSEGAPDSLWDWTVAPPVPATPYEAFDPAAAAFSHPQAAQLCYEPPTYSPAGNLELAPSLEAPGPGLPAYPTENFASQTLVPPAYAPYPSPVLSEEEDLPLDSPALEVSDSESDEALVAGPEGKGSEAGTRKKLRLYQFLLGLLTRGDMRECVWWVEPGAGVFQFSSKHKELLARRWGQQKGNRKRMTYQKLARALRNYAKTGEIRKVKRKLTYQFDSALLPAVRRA

In the case of ACCTCC, the binding signal in the experiment with FLI1 is 1.38 fold enrichment (6-mer frequency, TF over GST control); with ELK1, 1.42 fold enrichment (6-mer frequency, TF over GST control); in the experiment with GABPA, 1.43 fold enrichment (6-mer frequency, TF over GST control); with ERG, 1.36 fold enrichment (6-mer frequency, TF over GST control); in the experiment with ELF1, 1.44 fold enrichment (6-mer frequency, TF over GST control); in the experiment with EHF, 1.31 fold enrichment (6-mer frequency, TF over GST control). The binding signal in the experiment with SPI1 is 1.31 fold enrichment (6-mer frequency, TF over GST control); in the experiment with SPIB, 1.4 fold enrichment (6-mer frequency, TF over GST control); in the experiment with ELK3 it was 1.46 fold enrichment (6-mer frequency, TF over GST control).

For the sequence ACTTGT, the binding signal with FLI1 is 1.27 fold enrichment (6-mer frequency, TF over GST control); in the experiment with ELK1, 1.35 fold enrichment (6-mer frequency, TF over GST control); with GABPA, 1.29 fold enrichment (6-mer frequency, TF over GST control); with ERG, 1.15 fold enrichment (6-mer frequency, TF over GST control); in the experiment with ELF1 it was 1.29 fold enrichment (6-mer frequency, TF over GST control); in the experiment with EHF it was 1.31 fold enrichment (6-mer frequency, TF over GST control). The binding signal is 1.3 fold enrichment (6-mer frequency, TF over GST control) with SPI1; 1.45 fold enrichment (6-mer frequency, TF over GST control) with SPIB; 1.31 fold enrichment (6-mer frequency, TF over GST control) with ELK3.

Consider CTCCTG, for which the binding signal in the experiment with FLI1 is 1.66 fold enrichment (6-mer frequency, TF over GST control); with ELK1, 1.69 fold enrichment (6-mer frequency, TF over GST control); in the experiment with GABPA, 1.74 fold enrichment (6-mer frequency, TF over GST control); with ERG it was 1.51 fold enrichment (6-mer frequency, TF over GST control); in the experiment with ELF1, 1.65 fold enrichment (6-mer frequency, TF over GST control); with EHF, 1.33 fold enrichment (6-mer frequency, TF over GST control). The binding signal with SPI1 is 1.58 fold enrichment (6-mer frequency, TF over GST control); in the experiment with SPIB it was 1.7 fold enrichment (6-mer frequency, TF over GST control); with ELK3, 1.73 fold enrichment (6-mer frequency, TF over GST control).

For AAGTGT, the binding signal with FLI1 was 1.18 fold enrichment (6-mer frequency, TF over GST control); with ELK1, 1.29 fold enrichment (6-mer frequency, TF over GST control); in the experiment with GABPA it was 1.32 fold enrichment (6-mer frequency, TF over GST control); with ERG it was 1.44 fold enrichment (6-mer frequency, TF over GST control); with ELF1, 1.24 fold enrichment (6-mer frequency, TF over GST control); in the experiment with EHF it was 1.24 fold enrichment (6-mer frequency, TF over GST control). Also, the binding signal in the experiment with SPI1 is 1.6 fold enrichment (6-mer frequency, TF over GST control); with SPIB, 1.38 fold enrichment (6-mer frequency, TF over GST control); with ELK3, 1.37 fold enrichment (6-mer frequency, TF over GST control).

With GTTTAC, the binding signal is 1.21 fold enrichment (6-mer frequency, TF over GST control) with FLI1; 1.13 fold enrichment (6-mer frequency, TF over GST control) with ELK1; 1.19 fold enrichment (6-mer frequency, TF over GST control) with GABPA; 1.12 fold enrichment (6-mer frequency, TF over GST control) with ERG; 1.08 fold enrichment (6-mer frequency, TF over GST control) in the experiment with ELF1; 1.14 fold enrichment (6-mer frequency, TF over GST control) with EHF. Also, the binding signal with SPI1 is 1.13 fold enrichment (6-mer frequency, TF over GST control); with SPIB it was 1.09 fold enrichment (6-mer frequency, TF over GST control); with ELK3 it was 1.03 fold enrichment (6-mer frequency, TF over GST control).

For TGCAAA, the binding signal with FLI1 was 1.13 fold enrichment (6-mer frequency, TF over GST control); with ELK1 it was 1.11 fold enrichment (6-mer frequency, TF over GST control); in the experiment with GABPA, 1.07 fold enrichment (6-mer frequency, TF over GST control); in the experiment with ERG it was 1.14 fold enrichment (6-mer frequency, TF over GST control); with ELF1, 1.19 fold enrichment (6-mer frequency, TF over GST control); with EHF it was 1.16 fold enrichment (6-mer frequency, TF over GST control). The binding signal is 1.14 fold enrichment (6-mer frequency, TF over GST control) with SPI1; 1.12 fold enrichment (6-mer frequency, TF over GST control) with SPIB; 1.14 fold enrichment (6-mer frequency, TF over GST control) with ELK3.

For the sequence TGAACC, the binding signal with FLI1 is 1.17 fold enrichment (6-mer frequency, TF over GST control); with ELK1, 1.25 fold enrichment (6-mer frequency, TF over GST control); in the experiment with GABPA, 1.17 fold enrichment (6-mer frequency, TF over GST control); in the experiment with ERG, 1.1 fold enrichment (6-mer frequency, TF over GST control); in the experiment with ELF1, 1.15 fold enrichment (6-mer frequency, TF over GST control); with EHF, 1.16 fold enrichment (6-mer frequency, TF over GST control). The binding signal with SPI1 was 1.15 fold enrichment (6-mer frequency, TF over GST control); with SPIB, 1.15 fold enrichment (6-mer frequency, TF over GST control); in the experiment with ELK3, 1.12 fold enrichment (6-mer frequency, TF over GST control).
